# Test results as given in PubChem BioAssay (NCATS).
# Inconclusive results are not listed. The source made the active and inactive calls. Calls come from the whole dose curve; as a rule, active = well fitted curve in the direction sought with a large enough effect; inconclusive = small, poorly fitted or top-dose-only effect, or another doubt; inactive = no such curve, though single readings can be large; an effect the other way counts as inactive or inconclusive.
# Target: Aldehyde dehydrogenase, mitochondrial (Homo sapiens) (UniProt P05091)
# Assay: qHTS for Inhibitors of the Aldehyde Dehydrogenase Family (ALDH2) Primary screen (AID 2061308);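 note: plate controls were vehicle for no effect and reference inhibitor for full effect; nearly all actives have a fitted effect of over 55% in size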
# Conditions: ALDH2 enzyme inhibition qHTS, 1536-well; series mostly up to 56 µM; activity change, negative = inhibition: at the top concentration
Compound,"activity change, negative = inhibition",Potency
O=C(Nc1ccc(S(=O)(=O)Nc2ncc(-c3ccccc3)s2)cc1)c1ccc2ccccc2c1,2.12% (inactive),–
N#Cc1nc(Nc2cccc(-c3ccccc3)c2)nc(NC2CCCC2)n1,0.707% (inactive),–
Cc1cc2c(s1)c1c(n2C)C(=O)N(Cc2ccccc2F)C1,5.35% (inactive),–
O=C(O)C1CCC(C(=O)Nc2ccc([S+](=O)([O-])Nc3nccs3)cc2)CC1 (stereo not given),6.67% (inactive),–
Cc1csc(CNc2ncnc3ccc(-c4ccc5c(ccn5C)c4)cc23)c1,4.33% (inactive),–
c1nc(NCCc2cnc[nH]2)c2cc(-c3ccc4c(c3)OCO4)ccc2n1,–,inactive
CCn1cnc2c(NCc3cccnc3)nc(C#N)nc21,-5.95% (inactive),–
CCOC(=O)C1CCN(C(=O)C2(NC(=O)Nc3ccc(F)cc3F)CCCCC2)CC1,-10.7% (inactive),–
Cc1cc(C)nc(NC(=S)N2CC3CN(c4ccc(Cl)cc4C(F)(F)F)CC3C2)c1 (stereo not given),7.9% (inactive),–
Cc1cc2c(s1)c1cnn(Cc3ccc(OC(F)F)cc3)c(=O)c1n2C,8.2% (inactive),–
O=C(Nc1ccc(Br)c(Br)c1)Nc1cccc(-c2ccncc2)n1,-14.2% (inactive),–
O=S(=O)(c1ccc2c(c1)OCCO2)N1CCN(S(=O)(=O)c2ccc(Cl)cc2F)CC1,6.94% (inactive),–
CC(C)N1CCc2c(sc(NC(=O)C3CCCC3)c2-c2nc3ccccc3s2)C1,-7% (inactive),–
CC(=O)O[C@@](C)(C(=O)/C=C/C(C)(C)O)[C@H]1[C@H](O)C[C@@]2(C)[C@@H]3CC=C4[C@@H](C=C(O)C(=O)C4(C)C)[C@]3(C)C(=O)C[C@]12C,-9.77% [at 28 µM] (inactive),–
Cc1cccc(-c2csc3ncnc(Sc4nnnn4C)c23)c1,-1.87% (inactive),–
N#Cc1ccc(NC(=O)Nc2nnc(-c3ccncc3)s2)cc1,–,inactive
Cc1ccc(N[S+](=O)([O-])c2cc3c(cc2Cl)CCC(=O)N3)cc1Br,3.67% (inactive),–
O=C(Nc1ncc(-c2ccccc2)s1)c1ccc(-c2cccc([N+](=O)[O-])c2)o1,-9.13% (inactive),–
C/C=C1\[C@H](O[C@@H]2O[C@H](CO)[C@@H](O)[C@H](O)[C@H]2O)OC=C(C(=O)OCCc2ccc(O)cc2)[C@H]1CC(=O)OCCc1ccc(O)cc1,3.55% [at 16.9 µM] (inactive),–
CNc1nccc(-c2cccc3ccccc23)n1,-1.61% (inactive),–

Compound,"activity change, negative = inhibition",Potency
Cc1ccc(NS(=O)(=O)c2cc3c(cc2Cl)NC(=O)CO3)cc1Cl,-3.02% (inactive),–
Cc1ccccc1NS(=O)(=O)c1ccc2c(c1)CCC(=O)N2,-1.72% (inactive),–
COc1ccc2c(c1)CN(C(=O)CCN1CCC(Cc3ccccc3)CC1)CCS2,21.2% [at 28 µM] (inactive),–
COc1ccc(-c2nnc3n2N=C(c2ccccc2OC)CS3)cc1,11.5% (inactive),–
Fc1ccc(-c2nc(CCCCSc3nnc(-c4cccc5ccccc45)o3)no2)cc1,8.42% (inactive),–
COC1C=C([C@@H]2CC=C3[C@@]4(C)C(CC[C@]32C)[C@@]2(C)C=CC(=O)C(C)(C)C2C[C@H]4OC(C)=O)C(=O)O1 (stereo not given in full),-19.7% [at 28 µM] (inactive),–
N#Cc1nc(Nc2cc(F)cc(F)c2)c2ncn(CCCN3CCCC3)c2n1,-19.9% (inactive),–
COc1cccc(NC(=S)N2CCN(c3ccc(C(F)(F)F)cc3[N+](=O)[O-])CC2)n1,-11.1% (inactive),–
COc1cccc(-c2nnc3n2N=C(c2c(OC)cccc2OC)CS3)c1OC,18.2% (inactive),–
COC1=CC(=O)C[C@@H](C)[C@@]12Oc1c(Cl)c(OC)cc(OC)c1C2=O,10.7% (inactive),–
Cc1nc(Nc2ccccc2)c2nc(-c3ccccc3)n(CCN3CCOCC3)c2n1,7.49% (inactive),–
O=C(Nc1ccc(-c2ccccc2)cc1)[C@H](Cc1ccc(O[S+](=O)([O-])c2cccc3cnccc23)cc1)N[S+](=O)([O-])c1cccc2cnccc12,-6.98% (inactive),–
Cc1cccc(-n2cnc3cc(C(=O)NC4CCCCC4)ccc32)c1,5.7% (inactive),–
O=C(O)C1C2C(=O)N(c3ccccc3)C[C@@]23C=C[C@@H]1O3 (stereo not given in full),4.06% (inactive),–
CNc1oc(-c2cccc3ncccc23)nc1C#N,-8.39% (inactive),–
O=C1CCCC2=C1C1(CCCCC1)N=C(Nc1nc3ccccc3o1)N2,-4.79% (inactive),–
Cc1cc(C)nc(NC(=S)N2CCN(Cc3c(F)cccc3Cl)CC2)c1,-8.27% (inactive),–
Cc1cc(-c2ccccc2)n2ncc(C(=O)Nc3ccccc3Sc3ccccc3)c2n1,18.2% (inactive),–
CC1=CC2/C=C(\C)CCC(O)C(=O)C(O)CC(=O)C23C(=O)NC(CC(C)C)C3C1C (stereo not given),2.51% [at 28 µM] (inactive),–
Cc1ccc(NS(=O)(=O)c2cc3c(cc2NCCO)NC(=O)CC3)cc1C,12.5% (inactive),–

# Target: Retinaldehyde dehydrogenase 3 (Homo sapiens) (UniProt P47895)
# Assay: qHTS for Inhibitors of the Aldehyde Dehydrogenase Family (ALDH1A3) Primary screen (AID 2061315);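 note: plate controls were DMSO vehicle for no effect and reference inhibitor for full effect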
# Conditions: ALDH inhibition qHTS; series mostly up to 56 µM; activity change, negative = inhibition: at the top concentration
Compound,"activity change, negative = inhibition",Potency
O=C(Nc1ccc(S(=O)(=O)Nc2ncc(-c3ccccc3)s2)cc1)c1ccc2ccccc2c1,16% (inactive),–
N#Cc1nc(Nc2cccc(-c3ccccc3)c2)nc(NC2CCCC2)n1,-0.908% (inactive),–
Cc1cc2c(s1)c1c(n2C)C(=O)N(Cc2ccccc2F)C1,-16.1% (inactive),–
O=C(O)C1CCC(C(=O)Nc2ccc([S+](=O)([O-])Nc3nccs3)cc2)CC1 (stereo not given),-15.5% (inactive),–
Cc1csc(CNc2ncnc3ccc(-c4ccc5c(ccn5C)c4)cc23)c1,-10% (inactive),–
c1nc(NCCc2cnc[nH]2)c2cc(-c3ccc4c(c3)OCO4)ccc2n1,–,inactive
CCn1cnc2c(NCc3cccnc3)nc(C#N)nc21,-2.76% (inactive),–
CCOC(=O)C1CCN(C(=O)C2(NC(=O)Nc3ccc(F)cc3F)CCCCC2)CC1,-3.47% (inactive),–
Cc1cc(C)nc(NC(=S)N2CC3CN(c4ccc(Cl)cc4C(F)(F)F)CC3C2)c1 (stereo not given),33.1% (inactive),–
Cc1cc2c(s1)c1cnn(Cc3ccc(OC(F)F)cc3)c(=O)c1n2C,17.1% (inactive),–
O=C(Nc1ccc(Br)c(Br)c1)Nc1cccc(-c2ccncc2)n1,-2.11% (inactive),–
O=S(=O)(c1ccc2c(c1)OCCO2)N1CCN(S(=O)(=O)c2ccc(Cl)cc2F)CC1,8.04% (inactive),–
CC(C)N1CCc2c(sc(NC(=O)C3CCCC3)c2-c2nc3ccccc3s2)C1,-2.52% (inactive),–
CC(=O)O[C@@](C)(C(=O)/C=C/C(C)(C)O)[C@H]1[C@H](O)C[C@@]2(C)[C@@H]3CC=C4[C@@H](C=C(O)C(=O)C4(C)C)[C@]3(C)C(=O)C[C@]12C,-4.57% [at 28 µM] (inactive),–
Cc1cccc(-c2csc3ncnc(Sc4nnnn4C)c23)c1,5.36% (inactive),–
N#Cc1ccc(NC(=O)Nc2nnc(-c3ccncc3)s2)cc1,–,inactive
Cc1ccc(N[S+](=O)([O-])c2cc3c(cc2Cl)CCC(=O)N3)cc1Br,-1.1% (inactive),–
O=C(Nc1ncc(-c2ccccc2)s1)c1ccc(-c2cccc([N+](=O)[O-])c2)o1,10.8% (inactive),–
C/C=C1\[C@H](O[C@@H]2O[C@H](CO)[C@@H](O)[C@H](O)[C@H]2O)OC=C(C(=O)OCCc2ccc(O)cc2)[C@H]1CC(=O)OCCc1ccc(O)cc1,-12.7% [at 16.9 µM] (inactive),–
CNc1nccc(-c2cccc3ccccc23)n1,-12.3% (inactive),–

Compound,"activity change, negative = inhibition",Potency
Cc1ccc(NS(=O)(=O)c2cc3c(cc2Cl)NC(=O)CO3)cc1Cl,12.5% (inactive),–
Cc1ccccc1NS(=O)(=O)c1ccc2c(c1)CCC(=O)N2,-7.26% (inactive),–
COc1ccc2c(c1)CN(C(=O)CCN1CCC(Cc3ccccc3)CC1)CCS2,-14.2% [at 28 µM] (inactive),–
COc1ccc(-c2nnc3n2N=C(c2ccccc2OC)CS3)cc1,0.0455% (inactive),–
Fc1ccc(-c2nc(CCCCSc3nnc(-c4cccc5ccccc45)o3)no2)cc1,5% (inactive),–
COC1C=C([C@@H]2CC=C3[C@@]4(C)C(CC[C@]32C)[C@@]2(C)C=CC(=O)C(C)(C)C2C[C@H]4OC(C)=O)C(=O)O1 (stereo not given in full),16% [at 28 µM] (inactive),–
N#Cc1nc(Nc2cc(F)cc(F)c2)c2ncn(CCCN3CCCC3)c2n1,12.9% (inactive),–
COc1cccc(NC(=S)N2CCN(c3ccc(C(F)(F)F)cc3[N+](=O)[O-])CC2)n1,29.8% (inactive),–
COc1cccc(-c2nnc3n2N=C(c2c(OC)cccc2OC)CS3)c1OC,-4.21% (inactive),–
COC1=CC(=O)C[C@@H](C)[C@@]12Oc1c(Cl)c(OC)cc(OC)c1C2=O,3.57% (inactive),–
Cc1nc(Nc2ccccc2)c2nc(-c3ccccc3)n(CCN3CCOCC3)c2n1,-3% (inactive),–
O=C(Nc1ccc(-c2ccccc2)cc1)[C@H](Cc1ccc(O[S+](=O)([O-])c2cccc3cnccc23)cc1)N[S+](=O)([O-])c1cccc2cnccc12,2.98% (inactive),–
Cc1cccc(-n2cnc3cc(C(=O)NC4CCCCC4)ccc32)c1,1.84% (inactive),–
O=C(O)C1C2C(=O)N(c3ccccc3)C[C@@]23C=C[C@@H]1O3 (stereo not given in full),4.35% (inactive),–
CNc1oc(-c2cccc3ncccc23)nc1C#N,-1.8% (inactive),–
O=C1CCCC2=C1C1(CCCCC1)N=C(Nc1nc3ccccc3o1)N2,0.946% (inactive),–
Cc1cc(C)nc(NC(=S)N2CCN(Cc3c(F)cccc3Cl)CC2)c1,-8.18% (inactive),–
Cc1cc(-c2ccccc2)n2ncc(C(=O)Nc3ccccc3Sc3ccccc3)c2n1,9.34% (inactive),–
CC1=CC2/C=C(\C)CCC(O)C(=O)C(O)CC(=O)C23C(=O)NC(CC(C)C)C3C1C (stereo not given),0.187% [at 28 µM] (inactive),–
Cc1ccc(NS(=O)(=O)c2cc3c(cc2NCCO)NC(=O)CC3)cc1C,8.88% (inactive),–
